Results filed as inconclusive are left out. The source made the active and inactive calls. Unless noted, calls follow the shape of the dose curve; as a rule, active = well fitted curve in the direction sought with a large enough effect; inconclusive = small, poorly fitted or top-dose-only effect, or another doubt; inactive = no such curve, though single readings can be large; an effect the other way counts as inactive or inconclusive.
Columns and labels:
[1] = target: Thioredoxin reductase 1, cytoplasmic (Rattus norvegicus) (UniProt O89049); assay: qHTS Assay for Inhibitors of Mammalian Selenoprotein Thioredoxin Reductase 1 (TrxR1) (AID 488773); conditions: Potency: inhibition;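 also: drop in NADPH fluorescence over an 8 min run after selenite addition; series mostly up to about 57 µM; % is scaled to controls: 0 for no effect and ±100 for the full control effect; nearly all actives have a fitted effect of over 40% in size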
Sequence of Thioredoxin reductase 1, cytoplasmic (Rattus norvegicus) (O89049 whole entry, looked up): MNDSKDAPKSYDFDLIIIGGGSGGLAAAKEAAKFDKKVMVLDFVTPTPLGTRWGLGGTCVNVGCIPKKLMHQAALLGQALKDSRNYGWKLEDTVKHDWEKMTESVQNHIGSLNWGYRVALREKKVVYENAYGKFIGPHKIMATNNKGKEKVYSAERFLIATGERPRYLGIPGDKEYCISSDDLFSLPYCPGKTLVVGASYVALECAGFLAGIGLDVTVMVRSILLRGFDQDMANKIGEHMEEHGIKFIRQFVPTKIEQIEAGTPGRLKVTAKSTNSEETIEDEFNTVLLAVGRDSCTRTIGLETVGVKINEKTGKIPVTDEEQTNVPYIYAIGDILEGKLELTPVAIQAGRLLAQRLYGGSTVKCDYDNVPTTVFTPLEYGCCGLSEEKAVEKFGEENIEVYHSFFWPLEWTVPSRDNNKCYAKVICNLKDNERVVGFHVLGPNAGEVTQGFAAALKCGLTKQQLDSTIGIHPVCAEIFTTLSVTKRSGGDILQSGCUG
Method in brief: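 Steps: enzyme (90 nM) plus NADPH (400 uM final), 5 min at ~22 deg C; compound added, 15 min; selenite (400 uM final) added; fluorescence followed for 8 min. Concentration-response curves derived from the normalized delta values.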

[2] = target: Flap endonuclease 1 (Homo sapiens) (UniProt P39748); assay: qHTS Validation Assay for the Inhibitors of Human Flap endonuclease 1 (FEN1) (AID 488816); also: % is scaled to controls: 0 for no effect and ±100 for the full control effect
Method in brief: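 Readings taken at 0 and 15 min after starting the reaction with 50 nM (final) substrate supplied the signal. Compounds had first sat with 10 nM FEN1 reagent for 15 min at room temperature. Values come from Hill-equation concentration-response fits.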

[3] = target: M-phase phosphoprotein 8 (Homo sapiens) (UniProt Q99549); assay: qHTS Validation Assay for Inhibitors for MPP8 Chromodomain Interactions with Methylated Histone Tails (AID 488949);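 also: AlphaScreen signal from MPP8 chromodomain bound to biotinylated H3K9me3 peptide; top concentration of the series differs between compounds; % is scaled to controls: 0 for no effect and ±100 for the full control effect; nearly all actives have a fitted effect of over 55% in size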
Sequence of M-phase phosphoprotein 8 (Homo sapiens) (Q99549 whole entry, looked up): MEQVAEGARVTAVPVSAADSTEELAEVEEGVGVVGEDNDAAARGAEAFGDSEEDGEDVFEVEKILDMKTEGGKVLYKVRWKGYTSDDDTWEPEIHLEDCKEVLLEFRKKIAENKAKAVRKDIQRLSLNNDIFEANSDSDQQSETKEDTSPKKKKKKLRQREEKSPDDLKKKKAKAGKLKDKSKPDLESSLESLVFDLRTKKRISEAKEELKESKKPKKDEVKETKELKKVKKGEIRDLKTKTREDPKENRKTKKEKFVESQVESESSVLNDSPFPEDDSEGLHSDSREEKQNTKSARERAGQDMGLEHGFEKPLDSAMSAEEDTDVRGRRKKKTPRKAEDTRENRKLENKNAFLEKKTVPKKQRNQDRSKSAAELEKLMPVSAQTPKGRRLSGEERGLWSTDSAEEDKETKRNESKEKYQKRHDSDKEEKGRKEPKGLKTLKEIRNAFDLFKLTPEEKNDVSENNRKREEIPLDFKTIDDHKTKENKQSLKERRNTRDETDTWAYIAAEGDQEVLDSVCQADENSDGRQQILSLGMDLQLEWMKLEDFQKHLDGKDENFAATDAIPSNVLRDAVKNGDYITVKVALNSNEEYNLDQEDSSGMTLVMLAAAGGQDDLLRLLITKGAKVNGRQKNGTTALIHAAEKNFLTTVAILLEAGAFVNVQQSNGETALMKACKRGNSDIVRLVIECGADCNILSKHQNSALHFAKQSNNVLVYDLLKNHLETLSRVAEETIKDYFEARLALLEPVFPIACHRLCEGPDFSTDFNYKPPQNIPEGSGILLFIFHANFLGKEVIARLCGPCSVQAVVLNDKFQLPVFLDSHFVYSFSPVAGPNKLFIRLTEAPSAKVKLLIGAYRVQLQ
Method in brief: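 Disruption of the preformed MPP8–trimethyl-H3K9 peptide complex (both 50 nM, 30 min, RT) is measured after 30 min compound exposure, using AlphaScreen proximity beads; aurintricarboxylic acid titration serves as plate control.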

[4] = target: Methanococcus maripaludis chaperonin (MmCpn) (UniProt Q6LX38); assay: High-Throughput Screening for Modulators of Cytosolic Chaperonin Activity: MmCpn Primary Screen (AID 488978);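 also: 50 nM MmCpn enzyme hydrolysing 30 µM ATP at 37 °C; 0% is about no effect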
Sequence of Methanococcus maripaludis chaperonin (MmCpn) (Q6LX38 1-543): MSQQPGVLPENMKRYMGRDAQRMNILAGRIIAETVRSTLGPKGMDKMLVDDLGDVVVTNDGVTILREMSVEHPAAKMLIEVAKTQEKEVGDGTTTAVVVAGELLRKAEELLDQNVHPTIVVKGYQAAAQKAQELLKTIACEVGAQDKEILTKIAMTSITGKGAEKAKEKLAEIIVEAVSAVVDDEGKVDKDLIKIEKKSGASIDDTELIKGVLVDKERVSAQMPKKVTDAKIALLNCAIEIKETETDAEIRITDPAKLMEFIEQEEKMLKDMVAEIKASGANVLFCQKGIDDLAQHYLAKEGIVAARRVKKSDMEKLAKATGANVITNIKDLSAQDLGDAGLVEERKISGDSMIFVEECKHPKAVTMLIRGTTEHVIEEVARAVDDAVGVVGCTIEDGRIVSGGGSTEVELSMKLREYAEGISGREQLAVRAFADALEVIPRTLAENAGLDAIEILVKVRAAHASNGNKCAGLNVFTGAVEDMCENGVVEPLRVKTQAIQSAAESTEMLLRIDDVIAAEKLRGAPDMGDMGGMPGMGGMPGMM
Method in brief: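 Measures ATPase turnover of the M. maripaludis chaperonin (50 nM final) against 30 uM ATP over 10 min at 37C, with compound added 5 min beforehand at room temperature. ADP is quantified by HTRF immunodetection.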

[5] = target: Transient receptor potential cation channel subfamily V member 1 (Homo sapiens) (UniProt Q8NER1); assay: HTS Assay for Compounds that Act as Enhancers of the Vanilloid Receptor 1 (AID 488979); also: 0% is about no effect
Sequence of Transient receptor potential cation channel subfamily V member 1 (Homo sapiens) (Q8NER1 whole entry, looked up): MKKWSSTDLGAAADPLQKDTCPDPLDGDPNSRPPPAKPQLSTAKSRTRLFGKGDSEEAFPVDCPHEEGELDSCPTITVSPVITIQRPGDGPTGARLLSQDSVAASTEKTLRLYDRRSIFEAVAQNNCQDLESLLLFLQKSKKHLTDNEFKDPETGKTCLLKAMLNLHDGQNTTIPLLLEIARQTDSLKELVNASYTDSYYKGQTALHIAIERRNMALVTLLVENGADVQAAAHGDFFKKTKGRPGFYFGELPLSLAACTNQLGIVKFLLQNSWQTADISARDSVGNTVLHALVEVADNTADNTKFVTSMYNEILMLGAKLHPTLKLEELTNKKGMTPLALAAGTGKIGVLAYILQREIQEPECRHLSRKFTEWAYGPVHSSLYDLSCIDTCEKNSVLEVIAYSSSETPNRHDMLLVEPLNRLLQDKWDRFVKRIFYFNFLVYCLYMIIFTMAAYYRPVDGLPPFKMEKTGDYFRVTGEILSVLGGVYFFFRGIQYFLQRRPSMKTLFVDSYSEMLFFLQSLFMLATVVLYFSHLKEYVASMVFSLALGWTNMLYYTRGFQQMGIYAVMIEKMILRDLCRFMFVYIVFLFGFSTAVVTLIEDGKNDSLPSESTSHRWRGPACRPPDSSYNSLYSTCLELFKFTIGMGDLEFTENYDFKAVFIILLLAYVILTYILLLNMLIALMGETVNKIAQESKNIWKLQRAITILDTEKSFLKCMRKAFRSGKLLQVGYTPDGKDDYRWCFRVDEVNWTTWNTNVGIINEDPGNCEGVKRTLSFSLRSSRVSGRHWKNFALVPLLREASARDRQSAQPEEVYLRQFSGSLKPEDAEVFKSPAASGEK
Method in brief: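 Calcium influx kinetics via Fluo-8 (480/520 nm) in TRPV1-expressing cells, 2000/well cultured overnight at 35.5C. Compound-alone read 3 min (agonist phase), followed by EC20 capsaicin challenge for 2 min (enhancer phase).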

[6] = target: Thyrotropin receptor (Homo sapiens) (UniProt P16473); assay: qHTS Assay for Antagonists of the Thyroid Stimulating Hormone Receptor (AID 488980); also: series mostly up to about 58 µM; 0% is about no effect
Sequence of Thyrotropin receptor (Homo sapiens) (P16473 whole entry, looked up): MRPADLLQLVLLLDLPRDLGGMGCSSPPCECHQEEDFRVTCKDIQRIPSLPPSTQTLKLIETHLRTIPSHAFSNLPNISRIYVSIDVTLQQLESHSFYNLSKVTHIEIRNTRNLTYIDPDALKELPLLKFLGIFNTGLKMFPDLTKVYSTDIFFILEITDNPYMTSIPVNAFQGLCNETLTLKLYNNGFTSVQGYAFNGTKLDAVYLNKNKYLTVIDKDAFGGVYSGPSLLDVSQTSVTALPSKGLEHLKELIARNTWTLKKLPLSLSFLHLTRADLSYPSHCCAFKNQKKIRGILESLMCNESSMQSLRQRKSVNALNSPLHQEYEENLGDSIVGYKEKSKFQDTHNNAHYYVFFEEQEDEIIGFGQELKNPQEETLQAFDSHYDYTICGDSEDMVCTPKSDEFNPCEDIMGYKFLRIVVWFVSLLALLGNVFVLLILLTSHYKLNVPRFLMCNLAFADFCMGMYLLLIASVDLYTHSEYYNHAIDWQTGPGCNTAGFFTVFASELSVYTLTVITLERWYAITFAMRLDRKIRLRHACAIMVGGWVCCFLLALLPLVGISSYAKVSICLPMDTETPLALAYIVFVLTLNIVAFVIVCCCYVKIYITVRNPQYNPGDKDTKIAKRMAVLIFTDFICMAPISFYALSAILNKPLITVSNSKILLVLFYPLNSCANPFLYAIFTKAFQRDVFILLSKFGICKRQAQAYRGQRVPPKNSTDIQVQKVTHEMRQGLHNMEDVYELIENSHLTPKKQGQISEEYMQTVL
Method in brief: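 Cells expressing human TSHR (HEK293) are dispensed in HBSS/HEPES containing 70 uM RO 20-1724, compound is added, then TSH at EC80 (4 nM final). Antibody in lysis buffer follows, 30 minutes at room temperature before HTRF detection.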

[7] = target: D(1A) dopamine receptor (Homo sapiens) (UniProt P21728); assay: HTS Assay for Allosteric Agonists of the Human D1 Dopamine Receptor: Primary Screen for Agonists (AID 488981); also: 0% is about no effect
Sequence of D(1A) dopamine receptor (Homo sapiens) (P21728 whole entry, looked up): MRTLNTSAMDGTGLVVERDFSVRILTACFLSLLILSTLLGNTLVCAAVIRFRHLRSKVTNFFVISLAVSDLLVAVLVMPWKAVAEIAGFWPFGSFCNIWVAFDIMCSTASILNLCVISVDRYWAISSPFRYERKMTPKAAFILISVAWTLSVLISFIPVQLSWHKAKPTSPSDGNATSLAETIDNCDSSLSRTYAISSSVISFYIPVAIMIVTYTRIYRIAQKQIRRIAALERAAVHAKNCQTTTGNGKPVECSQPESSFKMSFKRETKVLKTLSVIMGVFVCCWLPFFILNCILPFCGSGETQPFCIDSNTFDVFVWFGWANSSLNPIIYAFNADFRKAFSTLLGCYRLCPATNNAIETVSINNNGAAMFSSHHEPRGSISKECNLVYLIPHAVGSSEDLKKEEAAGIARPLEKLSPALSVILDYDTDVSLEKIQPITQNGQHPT
Method in brief: (§1)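 Calcium flux in an inducible, force-coupled HEK293 Trex D1 line (overnight at 30 C): agonist mode is the 180 s kinetic read after compound; potentiator mode is the following 180 s read after dopamine at EC20.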

[8] = target: D(1A) dopamine receptor (Homo sapiens) (UniProt P21728); assay: HTS Assay for Allosteric Agonists of the Human D1 Dopamine Receptor: Primary Screen for Potentiators (AID 488982); also: 0% is about no effect
Method in brief: as §1

[9] = target: D(1A) dopamine receptor (Homo sapiens) (UniProt P21728); assay: HTS Assay for Allosteric Agonists of the Human D1 Dopamine Receptor: Primary Screen for Antagonists (AID 488983);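 also: calcium flux response to an EC80 dopamine challenge measured with no-wash dye; % is scaled to controls: 0 for no effect and ±100 for the full control effect; nearly all actives have a fitted effect of over 65% in size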
Method in brief: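 Screening of inducible HEK293 T-REx D1 cells: compound first, EC80 dopamine 180 s later, each phase read kinetically for calcium over 180 s.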

[10] = Validation screen for small molecules that induce genotoxicity in human embryonic kidney (HEK293T) cells expressing luciferase-tagged ELG1 (AID 493106); also: 0% is about no effect
Method in brief: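 Reporter-gene quantitative HTS in HEK293T cells carrying luciferase-tagged ELG1, whose level climbs under genotoxic stress. Compound exposure lasts 16 hr at 37 °C before luciferase detection.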

[11] = target: Thyrotropin-releasing hormone receptor (Homo sapiens) (UniProt P34981); assay: qHTS for Small Molecule Agonists and Allosteric Enhancers of Human TRH Receptor: Validation Screen for Agonists (AID 493127;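 active = calcium activation more than 3 SD above the typical response in the agonist read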;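 also: intracellular calcium rise by fluo-8 fluorescence before TRH EC20 addition; 0% is about no effect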); conditions: TRH receptor agonist cell assay; at 2 µM; stronger effect = higher value
Sequence of Thyrotropin-releasing hormone receptor (Homo sapiens) (P34981 whole entry, looked up): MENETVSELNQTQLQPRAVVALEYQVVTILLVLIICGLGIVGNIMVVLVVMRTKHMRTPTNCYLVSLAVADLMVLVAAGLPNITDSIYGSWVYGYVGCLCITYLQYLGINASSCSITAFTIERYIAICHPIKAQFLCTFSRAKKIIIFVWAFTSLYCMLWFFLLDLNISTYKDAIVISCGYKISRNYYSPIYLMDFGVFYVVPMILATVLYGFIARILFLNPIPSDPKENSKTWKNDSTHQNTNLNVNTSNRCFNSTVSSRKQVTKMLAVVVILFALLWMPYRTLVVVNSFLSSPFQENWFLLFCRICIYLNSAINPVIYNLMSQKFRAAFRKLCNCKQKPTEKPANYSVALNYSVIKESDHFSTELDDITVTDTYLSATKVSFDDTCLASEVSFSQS
Method in brief: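 Gq-coupled calcium mobilization in TRHR cells after compound addition, monitored kinetically with fluo-8 dye on an FDSS reader.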

[12] = Nrf2 qHTS screen for inhibitors: Validation (AID 493153; active = well fitted inhibition curve with a large enough effect in the main read-out, with a control signal flat, not every such curve was filed as active); conditions: viability change: measured here: cytotoxicity max response
Method in brief: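 Dose-response validation uses reporter A549 cells with firefly luciferase under an antioxidant response element. Compounds stay on cells 18-24 h at 37°C, and luminescence indicates Nrf2-driven transcription.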

[13] = qHTS for Inhibitors of Cell Surface uPA Generation: Validation Assay (AID 493164);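 also: RAW 264.7 macrophage cells exposed to compound for 18 h; 0% is about no effect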
Method in brief: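 RAW 264.7, 4000 cells/well, o/n plating; cpd 7-pt 1:5 dilution 2.45 nM–38.3 uM final; 18 h, 37 C/5% CO2; ATP-Lite, 5 s luminescence exposure.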

[14] = target: Galactokinase (Homo sapiens) (UniProt P51570); assay: qHTS Validation Assay for Inhibitors of Human Galactokinase (GALK) (AID 493189); also: 0% is about no effect
Sequence of Galactokinase (Homo sapiens) (P51570 whole entry, looked up): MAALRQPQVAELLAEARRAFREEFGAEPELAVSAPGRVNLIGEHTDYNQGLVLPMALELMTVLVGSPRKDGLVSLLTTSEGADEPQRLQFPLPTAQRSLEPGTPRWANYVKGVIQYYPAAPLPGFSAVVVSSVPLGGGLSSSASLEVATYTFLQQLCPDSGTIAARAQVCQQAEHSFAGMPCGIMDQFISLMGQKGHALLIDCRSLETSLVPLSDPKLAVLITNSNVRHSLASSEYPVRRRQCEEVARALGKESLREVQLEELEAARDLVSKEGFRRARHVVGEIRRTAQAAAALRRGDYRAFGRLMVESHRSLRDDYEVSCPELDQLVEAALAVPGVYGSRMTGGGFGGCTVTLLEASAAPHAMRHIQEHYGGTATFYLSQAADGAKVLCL
Method in brief: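 Compounds were pin-transferred into ATP buffer, then GALK-galactose mix was added (final 5 nM enzyme, 100 uM galactose, 35 uM ATP). After 1 h at room temperature, remaining ATP was measured luminescently.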

[15] = Validation screen for small molecules that induce DNA re-replication in SW480 colon adenocarcinoma cells (AID 504364); also: 0% is about no effect
Method in brief: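 Cells are treated 48 hr with test compound, stained 40 min with Hoechst at 37 C, and scanned for nuclear fluorescence; compounds inducing re-replication increase nuclei with elevated intensity.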

[16] = target: Peptidyl-prolyl cis-trans isomerase NIMA-interacting 1 (Homo sapiens) (UniProt Q13526); assay: qHTS Validation Assay to Find Inhibitors of Pin1 (AID 504536; active = well fitted inhibition curve with a large enough effect in the polarisation, with a control signal flat, not every such curve was filed as active; the % refers to the polarisation;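 also: 0% = full Pin1 enzyme wells and -100% = no-enzyme wells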)
Method in brief: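 Fluorescence polarization competition: compounds (titration) displace HiFluor-488-labeled Pin1-1b peptide from Pin1 (0.3 uM final) in pH 7.5 HEPES buffer with DTT, 10 min at room temperature; %Activity normalized to no-enzyme wells, curves fitted.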

[17] = target: Chromobox protein homolog 1 (Homo sapiens) (UniProt P83916); assay: qHTS Validation Assay for Inhibitors of HP1-beta Chromodomain Interactions with Methylated Histone Tails (AID 488953);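 also: loss of AlphaScreen luminescence from HP1-beta binding biotinylated H3K9me3 peptide; series mostly up to about 110 µM; % is scaled to controls: 0 for no effect and ±100 for the full control effect; nearly all actives have a fitted effect of over 50% in size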
Sequence of Chromobox protein homolog 1 (Homo sapiens) (P83916 whole entry, looked up): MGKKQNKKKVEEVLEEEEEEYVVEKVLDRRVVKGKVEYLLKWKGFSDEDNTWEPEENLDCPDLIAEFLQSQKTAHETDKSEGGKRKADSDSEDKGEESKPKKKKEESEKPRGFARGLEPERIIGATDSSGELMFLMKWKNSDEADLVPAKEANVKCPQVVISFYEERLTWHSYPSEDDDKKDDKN
Method in brief: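 Measured as loss of AlphaScreen luminescence from streptavidin donor and nickel acceptor beads (10 ug/mL final) bridging HP1-beta and biotin-H3(1-18)K9me3, each 50 nM. Compounds met the preassembled complex for 30 min at RT.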

[18] = target: ATPase family AAA domain-containing protein 5 (Homo sapiens) (UniProt Q96QE3); assay: Validation screen for small molecules that inhibit ELG1-dependent DNA repair in human embryonic kidney (HEK293T) cells expressing luciferase-tagged ELG1 (AID 493107);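 also: cells co-treated with the DNA-damaging agent 5-fluorouridine alongside compound; series mostly up to about 46 µM; % is scaled to controls: 0 for no effect and ±100 for the full control effect; inhibitors lower the ELG1-luciferase luminescence signal; nearly all actives have a fitted effect of over 70% in size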
Method in brief: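 Quantitative HTS in HEK293T cells carrying luciferase-tagged ELG1, stimulated with 5-fluorouridine alongside compound for 16 hr. Loss of luciferase signal marks inhibition of ELG1 response.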

CNCCc1c[nH]c2ccc(O)cc12
inactive: Potency [1] | Potency [2] | Potency [3] | outcome [4] | outcome [5] | outcome [6] | Potency [7] | outcome [8] | Potency [9] | outcome [10] | activation [11] 1.06% | outcome [12] | outcome [13] | outcome [14] | outcome [15] | outcome [16]
1.11%: viability change [12]

CCCCc1ccc(C(=O)O)nc1
inactive: Potency [1] | Potency [2] | Potency [3] | Potency [17] | outcome [4] | outcome [5] | outcome [6] | Potency [7] | outcome [8] | Potency [9] | outcome [10] | activation [11] 1.25% | outcome [13] | outcome [14] | outcome [15] | outcome [16]

S=C(NC1CCCCC1)N1CCC(c2cnc[nH]2)CC1
-5.13%: viability change [12]
inactive: Potency [1] | Potency [2] | Potency [3] | outcome [4] | outcome [6] | Potency [7] | outcome [8] | Potency [9] | outcome [10] | activation [11] 0.5% | outcome [12] | outcome [13] | outcome [14] | outcome [15] | outcome [16]

NC(=NCCC[C@H](N)C(=O)O)N[N+](=O)[O-]
3.87%: viability change [12]
inactive: Potency [1] | Potency [2] | Potency [3] | Potency [17] | outcome [4] | outcome [5] | outcome [6] | Potency [7] | outcome [8] | Potency [9] | outcome [10] | activation [11] 0.625% | outcome [12] | outcome [13] | outcome [14] | outcome [15] | outcome [16]

O=C(O)CC[N+](=O)[O-]
inactive: Potency [1] | Potency [2] | Potency [17] | outcome [4] | outcome [5] | Potency [7] | outcome [8] | Potency [9] | outcome [10] | outcome [13] | outcome [14] | outcome [15] | outcome [16]

CCCN(CCC)C1CCc2ccc(O)cc2C1 (configuration not stated)
-3.98%: viability change [12]
inactive: Potency [1] | Potency [2] | Potency [17] | outcome [4] | outcome [5] | outcome [6] | Potency [7] | outcome [8] | outcome [10] | Potency [18] | activation [11] -5.19% | outcome [12] | outcome [13] | outcome [14] | outcome [15] | outcome [16]

From PubChem BioAssay (NCATS)
